This excerpt belongs to a sample that is enriched for the strongest signals.
Tests used:
Assay in all cases: glycan array binding signal (z-score within array); higher = stronger binding
Settings in all cases: glycan notation: IUPAC condensed, linker removed
Fuc(a1-2)Gal = target: Fuc(a1-2)Gal
Procedure, shortened: (§1)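 Glycan array binding is given as a within-array Z-score, which can be read as non-binding when negative. The arrays, 3228 of them, came from the Consortium for Functional Glycomics database and were retained only where the protein sequence was available. Z-scores were averaged across arrays of the same protein sequence at different concentrations or buffers and across linkers.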

[1] = target: Fuc(a1-2)Gal(b1-4)GlcNAc(b1-3)Gal(b1-4)GlcNAc
Procedure, shortened: as §1

[2] = target: Fuc(a1-2)Gal(b1-4)GlcNAc(b1-3)[Fuc(a1-2)Gal(b1-4)GlcNAc(b1-6)]GalNAc
Procedure, shortened: as §1

[3] = target: Fuc(a1-2)[Gal(a1-3)]Gal(b1-3)GlcNAc(b1-3)GalNAc
Procedure, shortened: as §1

[4] = target: Fuc(a1-2)[Gal(a1-3)]Gal(b1-4)GlcNAc(b1-2)Man(a1-3)[Fuc(a1-2)[Gal(a1-3)]Gal(b1-4)GlcNAc(b1-2)Man(a1-6)]Man(b1-4)GlcNAc(b1-4)GlcNAc
Procedure, shortened: as §1

[5] = target: Fuc(a1-2)[Gal(a1-4)]Gal(b1-4)GlcNAc
Procedure, shortened: as §1

[6] = target: Fuc(a1-2)[GalNAc(a1-3)]Gal
Procedure, shortened: as §1

[7] = target: Fuc(a1-2)[GalNAc(a1-3)]Gal(b1-3)GlcNAc(b1-3)GalNAc
Procedure, shortened: as §1

[8] = target: Fuc(a1-2)[GalNAc(a1-3)]Gal(b1-4)GlcNAc(b1-3)Gal(b1-4)GlcNAc
Procedure, shortened: as §1

[9] = target: Fuc(a1-2)[GalNAc(a1-3)]Gal(b1-4)GlcNAc(b1-3)GalNAc
Procedure, shortened: as §1

Fuc(a1-3)GlcNAc = target: Fuc(a1-3)GlcNAc
Procedure, shortened: as §1

[10] = target: Fuc(a1-3)[Gal(b1-4)]GlcNAc(b1-2)Man
Procedure, shortened: as §1

[11] = target: Gal(a1-3)Gal(b1-3)GlcNAc(b1-6)GalNAc
Procedure, shortened: as §1

Gal(a1-3)Gal(b1-4)Glc = target: Gal(a1-3)Gal(b1-4)Glc
Procedure, shortened: as §1

Gal(b1-3)Gal = target: Gal(b1-3)Gal
Procedure, shortened: as §1

[12] = target: Gal(b1-3)GalNAc(b1-3)Gal(a1-4)Gal(b1-4)Glc
Procedure, shortened: as §1

[13] = target: Gal(b1-3)GlcNAc(b1-2)Man(a1-3)[Gal(b1-3)GlcNAc(b1-2)Man(a1-6)]Man(b1-4)GlcNAc(b1-4)GlcNAc
Procedure, shortened: as §1

[14] = target: Gal(b1-3)GlcNAc(b1-3)Gal(b1-3)GlcNAc
Procedure, shortened: as §1

[15] = target: Gal(b1-3)GlcNAc(b1-3)Gal(b1-4)GlcNAc(b1-2)[Gal(b1-3)GlcNAc(b1-3)Gal(b1-4)GlcNAc(b1-6)]Man(a1-6)[Gal(b1-3)GlcNAc(b1-3)Gal(b1-4)GlcNAc(b1-2)Man(a1-3)]Man(b1-4)GlcNAc(b1-4)[Fuc(a1-6)]GlcNAc
Procedure, shortened: as §1

[16] = target: Gal(b1-4)GlcNAc(b1-2)Man(a1-3)[Gal(b1-4)GlcNAc(b1-2)Man(a1-6)]Man(b1-4)GlcNAc(b1-4)GlcNAc
Procedure, shortened: as §1

[17] = target: Gal(b1-4)GlcNAc(b1-2)Man(a1-6)[Man(a1-3)]Man(b1-4)GlcNAc(b1-4)GlcNAc
Procedure, shortened: as §1

[18] = target: Gal(b1-4)GlcNAc(b1-2)[Gal(b1-4)GlcNAc(b1-6)]Man(a1-6)[Gal(b1-4)GlcNAc(b1-2)Man(a1-3)]Man(b1-4)GlcNAc(b1-4)GlcNAc
Procedure, shortened: as §1

[19] = target: Gal(b1-4)GlcNAc(b1-3)Gal(b1-4)GlcNAc(b1-2)[Gal(b1-4)GlcNAc(b1-3)Gal(b1-4)GlcNAc(b1-6)]Man(a1-6)[Gal(b1-4)GlcNAc(b1-3)Gal(b1-4)GlcNAc(b1-2)Man(a1-3)]Man(b1-4)GlcNAc(b1-4)GlcNAc
Procedure, shortened: as §1

[20] = target: Gal(b1-4)GlcNAc(b1-3)Gal(b1-4)GlcNAc(b1-3)Gal(b1-4)GlcNAc
Procedure, shortened: as §1

[21] = target: Gal(b1-4)GlcNAc(b1-3)Gal(b1-4)GlcNAc(b1-3)Gal(b1-4)GlcNAc(b1-2)Man(a1-3)[Gal(b1-4)GlcNAc(b1-3)Gal(b1-4)GlcNAc(b1-3)Gal(b1-4)GlcNAc(b1-2)Man(a1-6)]Man(b1-4)GlcNAc(b1-4)GlcNAc
Procedure, shortened: as §1

[22] = target: Gal(b1-4)GlcNAc(b1-3)Gal(b1-4)GlcNAc(b1-3)Gal(b1-4)GlcNAc(b1-3)Gal(b1-4)GlcNAc(b1-2)Man(a1-3)[Gal(b1-4)GlcNAc(b1-3)Gal(b1-4)GlcNAc(b1-3)Gal(b1-4)GlcNAc(b1-3)Gal(b1-4)GlcNAc(b1-2)Man(a1-6)]Man(b1-4)GlcNAc(b1-4)[Fuc(a1-6)]GlcNAc
Procedure, shortened: as §1

[23] = target: Gal(b1-4)GlcNAc(b1-3)Gal(b1-4)GlcNAc(b1-3)Gal(b1-4)GlcNAc(b1-3)Gal(b1-4)GlcNAc(b1-2)[Gal(b1-4)GlcNAc(b1-3)Gal(b1-4)GlcNAc(b1-3)Gal(b1-4)GlcNAc(b1-3)Gal(b1-4)GlcNAc(b1-6)]Man(a1-6)[Gal(b1-4)GlcNAc(b1-3)Gal(b1-4)GlcNAc(b1-3)Gal(b1-4)GlcNAc(b1-3)Gal(b1-4)GlcNAc(b1-2)Man(a1-3)]Man(b1-4)GlcNAc(b1-4)[Fuc(a1-6)]GlcNAc
Procedure, shortened: as §1

[24] = target: Gal(b1-4)GlcNAc(b1-3)Gal(b1-4)GlcNAc(b1-3)Gal(b1-4)GlcNAc(b1-3)Gal(b1-4)GlcNAc(b1-3)Gal(b1-4)GlcNAc(b1-3)Gal(b1-4)GlcNAc(b1-2)Man(a1-3)[Gal(b1-4)GlcNAc(b1-3)Gal(b1-4)GlcNAc(b1-3)Gal(b1-4)GlcNAc(b1-3)Gal(b1-4)GlcNAc(b1-3)Gal(b1-4)GlcNAc(b1-3)Gal(b1-4)GlcNAc(b1-2)Man(a1-6)]Man(b1-4)GlcNAc(b1-4)GlcNAc
Procedure, shortened: as §1

B1: MtEccB1 (Mycobacterium tuberculosis H37Rv), O69734 (protein)
chain: MGLRLTTKVQVSGWRFLLRRLEHAIVRRDTRMFDDPLQFYSRSIALGIVVAVLILAGAALLAYFKPQGKLGGTSLFTDRATNQLYVLLSGQLHPVYNLTSARLVLGNPANPATVKSSELSKLPMGQTVGIPGAPYATPVSAGSTSIWTLCDTVARADSTSPVVQTAVIAMPLEIDASIDPLQSHEAVLVSYQGETWIVTTKGRHAIDLTDRALTSSMGIPVTARPTPISEGMFNALPDMGPWQLPPIPAAGAPNSLGLPDDLVIGSVFQIHTDKGPQYYVVLPDGIAQVNATTAAALRATQAHGLVAPPAMVPSLVVRIAERVYPSPLPDEPLKIVSRPQDPALCWSWQRSAGDQSPQSTVLSGRHLPISPSAMNMGIKQIHGTATVYLDGGKFVALQSPDPRYTESMYYIDPQGVRYGVPNAETAKSLGLSSPQNAPWEIVRLLVDGPVLSKDAALLEHDTLPADPSPRKVPAGASGAP
B1 was tested. Which “glycan array binding signal (z-score)” value (Fuc(a1-2)Gal) did it give?
Its value is -0.548.

And the “glycan array binding signal (z-score)” value [1]?
Its value is -0.199.

And the “glycan array binding signal (z-score)” value [2]?
The value was -0.809.

And the “glycan array binding signal (z-score)” value [3]?
Its value is 0.379.

And the “glycan array binding signal (z-score)” value [4]?
The value was -0.471.

And the “glycan array binding signal (z-score)” value [5]?
The value was -1.08.

What about the “glycan array binding signal (z-score)” value [6] of the same binder?
Its value is -0.459.

And the “glycan array binding signal (z-score)” value [7]?
The value was 0.901.

What about the “glycan array binding signal (z-score)” value [8] of the same binder?
The value was -1.03.

And the “glycan array binding signal (z-score)” value [9]?
Its value is -0.767.

What about the “glycan array binding signal (z-score)” value (Fuc(a1-3)GlcNAc) of the same binder?
The value was -1.29.

What about the “glycan array binding signal (z-score)” value [10] of the same binder?
Its value is -0.707.

And the “glycan array binding signal (z-score)” value [11]?
The value was -0.407.

What about the “glycan array binding signal (z-score)” value (Gal(a1-3)Gal(b1-4)Glc) of the same binder?
The value was 0.359.

What about the “glycan array binding signal (z-score)” value (Gal(b1-3)Gal) of the same binder?
The value was 0.485.

And the “glycan array binding signal (z-score)” value [12]?
Its value is -0.784.

What about the “glycan array binding signal (z-score)” value [13] of the same binder?
Its value is 2.58.

What about the “glycan array binding signal (z-score)” value [14] of the same binder?
The value was 0.213.

What about the “glycan array binding signal (z-score)” value [15] of the same binder?
Its value is 1.6.

And the “glycan array binding signal (z-score)” value [16]?
Its value is -1.33.

What about the “glycan array binding signal (z-score)” value [17] of the same binder?
The value was 2.86.

And the “glycan array binding signal (z-score)” value [18]?
Its value is -0.552.

And the “glycan array binding signal (z-score)” value [19]?
The value was 2.86.

What about the “glycan array binding signal (z-score)” value [20] of the same binder?
The value was 2.06.

And the “glycan array binding signal (z-score)” value [21]?
Its value is 0.867.

What about the “glycan array binding signal (z-score)” value [22] of the same binder?
The value was 1.01.

What about the “glycan array binding signal (z-score)” value [23] of the same binder?
Its value is 1.93.

What about the “glycan array binding signal (z-score)” value [24] of the same binder?
Its value is 2.86.

From the supplement of paper PMC8728848
